High-throughput results as filed in PubChem BioAssay.
HSF-1 act – HSF-1 activators, primary screen, NIH3T3-HGL cells, MG132 stress, luminescence, single point. activation, % at 9 µM. NIH3T3-HGL HSF-1 luciferase reporter, 8 h; 100% = twice DMSO control signal. AID 504408, 2011. actives 1.7% (n = 300,000);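 active means mean replicate activation of at least 50% with a set share of replicates each reaching 50%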;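 further: 0% = median of the neutral control wells and 100% = twice that signal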
HSF1 inhib – HSF1 inhibitors in luciferase reporter cells, primary screen, cell-based, NIH3T3, luminescence. NIH3T3-HGL HSE-luciferase, MG132-induced, luminescence 8 h; stronger effect = lower value. actives 0.77% (n = 300,000). activity change, negative = inhibition, % at 7.5 µM (by protocol);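 active means more than half of replicate wells show activity change below -50%, luminescence cut by over half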;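 further: luciferase reports HSF-1 transcriptional activity via heat shock element; 0% = median of DMSO wells and -100% = zero luminescence signal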
AHR activator – AHR activators, primary screen, cell-based, luminescence, luciferase reporter, human. actives 2.5% (n = 320,000). Aryl hydrocarbon receptor (Homo sapiens), P35869. AID 2796, 2010. AHR-responsive luciferase reporter cells. activation, % at 5 µM; in the data active means activation above about 47%;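 further: 0% = vehicle wells and 100% = reference agonist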
FXN GAA850 act – FXN promoter activators, primary screen, cell-based, luciferase luminescence, HEK293 lucGAA850. HEK293 lucGAA850 FXN promoter luciferase reporter, 24 h; percent of 10 µM SAHA response. activation, % at 6 µM. actives 0.56% (n = 360,000). AID 540364, 2011;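 active means activation above the average of all compounds screened plus 3 SD, cutoff fixed separately per campaign, cut at about 7.5% in these data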;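 further: 0% = DMSO wells and 100% = 10 µM SAHA wells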
AHR act confirm – AHR activators, confirmation, cell-based, luminescence, luciferase reporter, human; shares compounds with AHR activator; human cells, AHR-responsive luciferase reporter; activation, % at 9 µM; actives 87% (n = 2,300); in the data active means activation above about 49%;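 further: HepG2 hepatoma cells carrying a DRE-driven firefly luciferase reporter; 0% = vehicle wells and 100% = reference agonist wells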
PXR counter – human PXR activators, counter-screen for AHR activator project, cell-based, luciferase luminescence; shares compounds with AHR activator; cell-based PXR reporter; activation, % at 11.6 µM; actives 88% (n = 2,300); in the data active means activation above about 11%;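 further: human hepatoma DPX-2 cells expressing full-length human PXR; 0% = DMSO and 100% = reference agonist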
GAA30 FXN cntr – GAA30 FXN promoter activators, confirmation, counter-screen for GAA850 frataxin promoter activator project, cell-based, luminescence, HEK293, lucGAA30, triplicate | activation, % at 6 µM | HEK293 lucGAA30 FXN promoter luciferase, 24 h; DMSO = 0%, 5 µM ipriflavone = 100% | shares compounds with FXN GAA850 act | AID 588350, 2011 | actives 66% (n = 1,900);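 active means mean activation above the mean of solvent-only control wells plus 3 SD, cut at about 22% in these data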;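 further: counterscreen of GAA850 promoter hits where activity marks nonselective or luminescence artifacts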
GAA850 confirm – FXN GAA850 promoter activators in reporter cells, confirmation, cell-based, luminescence, HEK293 lucGAA850, triplicate. actives 86% (n = 1,900). HEK293 lucGAA850 FXN promoter luciferase reporter, 24 h; 100% = activation by SAHA. shares compounds with FXN GAA850 act. activation, % at 6 µM;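 active means mean activation above a set limit taken from the primary screen, cut at about 8% in these data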;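 further: 0% = DMSO wells and 100% = 10 µM SAHA wells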
* hit, by the source's call; / = not tested or not shown. In the library only some 4.6% were active in any assay of this set; here they are far more common.

SMILES	HSF-1 act	HSF1 inhib	AHR activator	FXN GAA850 act	GAA30 FXN cntr	GAA850 confirm	others
O=C1C(=O)N(Cc2ccco2)C(c2cccs2)/C1=C(\O)c1cccc([N+](=O)[O-])c1 (stereo unspecified)	5	2	0	-1	/	/
c1cncc(CNc2cccc(-c3nc4ccccc4[nH]3)c2)c1	36	11	167*	8.5*	89*	28*	AHR act confirm=112*;PXR counter=137*
CCC(C)Oc1cc(-c2ccnc(Nc3cccc(Cl)c3)n2)ccn1 (stereo unspecified)	-29	-17	114*	22*	40*	82*	AHR act confirm=72*;PXR counter=31*
OCC1CCCN(C(=S)Nc2ccc(Oc3ccccc3)cc2)C1 (stereo unspecified)	26	13	9	11*	105*	34*
CN(CC(=O)Nc1ccc(Cl)c(C(F)(F)F)c1)C(=O)CCCNC(=O)c1ccc(Cl)cc1	/	/	4	15*	65*	26*
Cc1nc(NC(=O)c2ccco2)sc1C(=O)Nc1ccc(Br)cc1	3	-3	108*	-1	/	/	AHR act confirm=145*;PXR counter=79*
N#CC1=C(N)Oc2n[nH]c(-c3ccc(F)cc3)c2C1c1cccc(OC(=O)N2CCOCC2)c1 (stereo unspecified)	4	6	106*	3	/	/	AHR act confirm=115*;PXR counter=32*
Cc1ccc(N(C(=O)c2ccco2)C(C(=O)NC2CCCC2)c2cccnc2)cc1 (stereo unspecified)	-3	-6	0	0	/	/
CNC(=S)N1N=C2c3ccccc3CCC2C1c1ccccc1Cl (stereo unspecified)	1	3	3	0	/	/
COc1ccc(/C=C/c2nc(-c3ccccc3O)n[nH]2)cc1	7	-12	94*	7.6*	94*	23*	AHR act confirm=46;PXR counter=6
O=[N+]([O-])c1ccc(Sc2nc3ccccc3o2)c([N+](=O)[O-])c1	230*	194	6	16*	-25	46*
CCCCS(=O)(=O)/C=C\C1C2C=CC(C2)C1S(=O)(=O)CCCC (stereo unspecified)	-18	-3	-1	0	/	/
COc1cccc2sc(Nc3nnc(-c4cccs4)o3)nc12	301*	205	106*	7.7*	37*	40*	AHR act confirm=97*;PXR counter=18*
COc1cccc(CNC(=O)Cn2cc3c(n2)CCCC3)c1	-2	2	7	16*	23*	10*
COc1ccc(OC)c(/C=N/NC(=O)c2ccc(N(C)S(=O)(=O)c3ccccc3)cc2)c1	30	0	29	0	/	/
N=C(N)SCc1nc2ccccc2c(=O)n1-c1ccccc1	-9	9	19	1	/	/
Fc1ccccc1COc1ccc(-c2nnn(Cc3ccccc3F)n2)cc1	17	18	-6	2	/	/
COc1ccc(C(C)=O)cc1COC(=O)c1cc(C)oc1C	/	/	7	1	/	/
Cc1cc(C)c(Cc2c(C)nc3c(C(=O)NCc4ccco4)cnn3c2C)c(C)c1	7	6	-3	-4	/	/
COc1ccc(-c2cc(-c3ccccc3)n[nH]2)c(O)c1	45	28	125*	8.2*	121*	38*	AHR act confirm=73*;PXR counter=17*
Cc1[nH]c2ccccc2c1/C=C/c1nc2ccccc2c(=O)[nH]1	80*	30	166*	8.2*	102*	38*	AHR act confirm=91*;PXR counter=55*
CCOc1ccc(C(=O)N2CCN(CCc3ccccc3)CC2)cc1OCC	2	-5	2	2	/	/
CS(=O)(=O)N(CC(=O)Nc1c(F)cccc1F)c1ccc(C23CC4CC(CC(C4)C2)C3)cc1	-26	-15	4	5	/	/
O=C(NC1CCCCC1)c1cccc(S(=O)(=O)N2CCCCC2)c1	-12	-5	3	-1	/	/
CCC/C=C/c1ccc(CN2C(C(C)C)C(=O)N(Cc3cn(CC4CCCCC4)nn3)CCS2(=O)=O)cc1 (stereo unspecified)	/	/	/	7.9*	5	-1
SMILES	HSF-1 act	HSF1 inhib	AHR activator	FXN GAA850 act	GAA30 FXN cntr	GAA850 confirm	others
CN1CCN(c2ccc(CNC(=O)c3cc4ccccc4o3)cc2)CC1	1	-2	-1	2	/	/
CCN(CC)CCCNC(=O)c1cc2c(-c3cccc(OC)c3)nn(C)c2s1	16	10	13	1	/	/
O=C(N/N=C/c1cc(Br)c(Br)o1)c1ccc2c(c1)OCCO2	-28	-22	7	2	/	/
COc1ccc(N2CCN(C(=O)CCCOc3cc(=O)n(C)c4ccccc34)CC2)cc1	21	9	0	0	/	/
O=C(/C=C/Nc1cccc(O)c1)c1ccccc1	2	10	0	-3	/	/
CNc1oc(/C=C/c2ccccc2)nc1C#N	-2	-4	136*	8.3*	133*	40*	AHR act confirm=112*;PXR counter=18*
COc1nc(N(C#N)CC(N)=O)nc(N2CCCC2)n1	-1	-11	9	12*	16	18*
COc1cc2c(O)c3c(c(-c4ccc5c(c4)OCO5)c2cc1OC)C(=O)OC3	-10	1	1	20*	-8	27*
Nc1ccccc1C#Cc1ccc2[nH]ccc2c1	-6	-1	94*	4	/	/	AHR act confirm=120*;PXR counter=24*
OCCNc1nc(-c2ccccc2)nc2ccccc12	46	9	30	2	/	/
Cc1cc(-c2ccc(N3CCOCC3)cc2)nc2ccccc12	46	26	/	8.0*	130*	50*	PXR counter=52*
Cc1cccc(OCC(=O)O/N=C(\N)c2ccccn2)c1C	13	21	2	5	/	/
Cc1ccc(S(=O)(=O)Cn2nnnc2C(C(C)C)N2CCc3ccccc3C2)cc1 (stereo unspecified)	8	5	14	10*	8	7.7*
COc1cc(NC(=O)c2cccs2)ccc1NC(=O)Cc1ccccc1	9	3	31	2	/	/
O=C(CN(CC1CCCO1)C(=O)CCC(=O)Nc1ccccn1)NCC1CCCO1 (stereo unspecified)	-13	-7	0	0	/	/
C=CCNC(=O)c1cnc(-c2ccccc2)nc1-c1ccccc1	-19	3	4	1	/	/
